These results are taken from PubChem BioAssay (NCI).

This is part of a sample that, as a whole, favours compounds with a hit. Of some 83,000 tested, about 20% had one in any assay.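 48-hour exposure, single concentration, 96-well plates; percent growth endpoint where 0 means no net growth. Active: below 10.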 Values without a mark were called inactive. Calls of active or inactive are those of the source.

Holding throughout (assay): NCI-60 one-dose screen, 48 h (100 = growth as untreated, 0 = no growth, -100 = all killed)
Conditions in all cases: 10 µM unless noted

Assay [1] deals with RPMI-8226 leukemia.
Assay [2] has as its system OVCAR-8 ovarian.
Assay [3] has as its system OVCAR-5 ovarian.
Assay [4] has as its system OVCAR-4 ovarian.
Assay [5] deals with IGROV1 ovarian.
Assay [6] concerns OVCAR-3 ovarian.
In assay [7] the test system is HS 578T breast.
The subject of assay [8] is NCI/ADR-RES ovarian.
Assay [9] concerns T-47D breast.
The test system of assay [10] is SK-OV-3 ovarian.

As for `NCCN1CCNCC1`, the growth in [1] is 79.2%; in assay [2], 112%; in assay [3], 94%; in assay [4], 100%; in [5], 104%; in [6], 109%. For the same compound, the growth in assay [7] is 98%; in [8], 102%; in [9], 86.2%.
Turning to `COC(=O)CCc1cc(O)c2c(c1)[C@@H](C(=O)OC)[C@H](c1ccc(O)c(O)c1)O2`, the growth in assay [1] was 80.5%; in assay [2], 90.6%; in assay [4] it was 83%; in assay [10], 97.4%; in assay [5] it was 88.1%; in assay [6] it was 27.5%. For the same compound, the growth is 74.3% in assay [7], 87.8% in [8] and 66% in assay [9].
Turning to `O=S(=O)(O)c1ccc(N=NSc2ccc3ccccc3c2)cc1`, the growth in assay [1] is 91.7%; in assay [2], 108%; in assay [3], 106%; in assay [4], 101%; in [5], 93.2%; in [6], 98.6%. For the same compound, the growth is 98.7% in [7], 96.4% in [8] and 82.2% in assay [9].
Turning to `COc1cc(C2=NN(C(C)=O)C(c3cccc(Nc4ccnc5cc(C(F)(F)F)ccc45)c3)C2)cc(OC)c1OC` (stereo unspecified), the growth is 20.8% in assay [1]; 56.1% in assay [2]; 82.7% in [3]; 52% in [4]; 62.4% in assay [5]; 61.2% in assay [6]. Also, the growth in assay [7] was 76.6%; in assay [8], 53%; in [9] it was 40.2%.
Turning to `CC(=O)OCC1SC(OC(C)=O)C(NC(=O)/C=C/CCl)C(OC(C)=O)C1OC(C)=O` (stereo unspecified), the growth in assay [1] was 95.2%; in assay [2] it was 98.2%; in assay [3], 148%; in assay [4], 101%; in [5], 105%; in assay [6], 102%. The growth is 93.5% in [7], 103% in assay [8] and 90.6% in assay [9].
As to `CCOC(=O)C(=Cc1c(-c2ccccc2)[nH]c2ccccc12)C(=O)OCC`, the growth in assay [1] is -47.8% (active); in assay [2] it was 39.4%; in assay [3], 98.3%; in assay [4], 49.9%; in assay [5], 34.7%; in assay [6], 38%. Besides, the results for the growth in assay [7], in assay [8] and in assay [9] were 59.5%, 24.7% and 21.1%, respectively.
`Nc1c(C(=O)Nc2ccccc2Cl)sc2nc3c(cc12)CN(Cc1ccccc1)CC3`: the growth in assay [1] was 103%; in [2], 118%; in assay [4] it was 113%; in assay [10], 91.2%; in assay [5], 87.5%; in assay [6], 85.1%. Also, the growth in assay [7] is 108%; in [8] it was 99.8%; in [9] it was 87.8%.
In the case of `COc1ccc(-c2cs/c(=N\N=C\c3ccc(O)cc3O)n2/N=C/c2ccc(O)cc2O)cc1`, the growth in assay [1] was -25.9% (active); in assay [2], -17.1% (active); in assay [4], -7.88% (active); in assay [10], -30.8% (active); in [5], -17.2% (active); in [6], -63.5% (active). The results for the growth in assay [7], in [8] and in assay [9] were 24.1%, -12.4% (active) and -36.8% (active), respectively.
`COc1ccc(Nc2cc(NC(=O)CNc3cc(OC)c(Cl)c(OC)c3Cl)ncn2)cc1`: the growth is 62.5% in [1]; 78.2% in assay [2]; 80.1% in assay [4]; 79.8% in [10]; 74.2% in assay [5]; 81.6% in assay [6]. Besides, the growth in assay [7] was 83.4%; in assay [8] it was 84.8%; in assay [9], 47.1%.
Regarding `Cc1nc2sc(C(=O)Nc3ccccc3)c(N)c2cc1C(C)O` (stereo unspecified), the growth is 16.9% in [1]; 36.4% in [2]; 64.5% in assay [4]; 31% in assay [10]; 40.2% in assay [5]; 21.8% in [6]. Further, the growth in [7] was 44.9%; in [8], 15.4%; in assay [9], 44.6%.
As to `N#Cc1c(-c2ccc(F)cc2)nc(N/N=C/c2cccc(O)c2)nc1N1CCOCC1`, the growth in assay [1] is 41.3%; in assay [2] it was 69.7%; in assay [4] it was 79.7%; in assay [10] it was 93.9%; in assay [5] it was 61.4%; in assay [6], 78.6%. The growth in [7] was 84.4%; in assay [8], 72.8%; in assay [9], 89.2%.
On to `CCC[S@](=O)c1ccc2nc(NC(=O)OC)[nH]c2c1`, for which the growth was 96.4% in [1]; 84.9% in assay [2]; 104% in [4]; 74.5% in assay [10]; 97.1% in assay [5]; 104% in [6]. In addition, the results for the growth in assay [7], in assay [8] and in assay [9] were 102%, 106% and 87.7%, respectively.
For `COc1ccc2nc(-c3ccc(Cl)cc3)cc(-c3nnc(SC/C(=N/O)c4ccccc4)o3)c2c1`, the growth in [1] was 41.3%; in assay [2], 49.7%; in assay [4], 16.7%; in assay [10], 69.6%; in [5], 50.8%; in [6], 34%. Also, the growth in [7] was 71.9%; in assay [8], 57.4%; in assay [9], 27%.
Turning to `COc1ccc(-c2nc(C#N)c(NCC(c3ccc(Cl)cc3)N3CCCCC3)o2)cc1` (stereo unspecified), the growth in assay [1] was 85.6%; in assay [2], 101%; in [4] it was 87.5%; in assay [10], 109%; in [5], 85.8%; in [6], 95.1%. For the same compound, the growth in [7] is 97.3%; in assay [8], 87.1%; in [9], 94.8%.
